# PubChem BioAssay
# Several values for one entry are separate records, joined by “and”; a condition that tells them apart may be missing. Identical values can stand only once. Activity calls are given as the source filed them.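 How the source made its calls, unless noted: active means compound raises GLP1 secretion from the human gut endocrine cells, with no numeric limit stated; inactive means the rest.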
# Legend:
# [1] = Wnt pathway potentiators raising nuclear beta-catenin – imaging, WNT3A-conditioned medium, mouse C2C12, NPC library, primary screen (AID 1117326; in the data active means nuclear beta-catenin stimulation mostly above about 4.2%, no sharp cut-off; inactive means mostly below about 10%); settings: stronger effect = higher value
# [2] = stimulators of insulin release from INS-1E, primary screen, cell-based, 5 mM glucose, NPC library (AID 1117329;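 active means compound raises insulin release from rat beta cells at 5 mM glucose, no numeric limit stated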); settings: rat INS-1E insulin secretion, at 10 µM, stronger effect = higher value
# [3] = growth inhibition of GSK3B-pretreated HCT116 cells – cell-based, CellTiter-Glo, 0.2 to 20 µM (AID 1117336;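 active means compounds lowering colon cancer cell viability after pretreatment blocking the GSK3B kinase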); settings: HCT116 viability after GSK3B inhibitor, at 20 µM, stronger effect = higher value
# [4] = inhibition of endothelial tube formation, primary screen, imaging, VEGF stimulated, CD31 staining, tube area, NPC library (AID 1117340;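 active means compound that reduces growth-factor-driven endothelial tube area in a mixed cell culture, no cutoff stated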); settings: VEGF-stimulated ADSC/ECFC co-culture, at 10 µM, stronger effect = higher value
# [5] = GLP1 release stimulators, primary, NCI-H716, NPC library (AID 1117341); settings: NCI-H716 cells, at 10 µM, stronger effect = higher value
# [6] = HCT116 colon cancer cell growth inhibition, primary screen, CellTiter-Glo luminescence, NPC library (AID 1117342;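 active means compounds that lower survival of HCT116 colon cancer cells in the luminescence readout, no numeric limit stated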); settings: at 20 µM (top of the series)
# [7] = reduced SW480 viability measured with CellTiter-Glo, NPC library, primary (AID 1117343;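 active means compounds that lower viability of the colon cancer cells in the luminescence readout, with no numeric limit stated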); settings: CellTiter-Glo luminescence; at 20 µM (top of the series) unless noted
# [8] = NPC library primary testing for decreased DLD-1 cell viability via CellTiter-Glo (AID 1117346;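 active means compounds that lower survival of DLD-1 colon cancer cells in the luminescence readout, no cutoff given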); settings: DLD-1 viability, CellTiter-Glo luminescence; at 20 µM (top of the series)
# [9] = EMT-state selective cytotoxicity in co-culture – imaging, PC-3E GFP, TEM4-18 mCherry, primary screen (AID 1345086;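 active means compounds killing one labelled cell type while sparing the other, by normalised counts and ratio limits, not self-fluorescent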;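 on all read-outs here: cells exposed to compound for 72 h before imaging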;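 on red/green cell ratio (normalised): normalised mesenchymal count divided by normalised epithelial count so high means epithelial killing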); settings: PC-3E GFP / TEM4-18 mCherry co-culture, imaging cell counts, at 1 µM; for red/green cell ratio (normalised): actives lie on both sides, counts scaled to control wells, 1 = unselective
# [10] = viability loss with induced miR-34 in A549 – imaging, A549 dox-inducible miR-34, nuclei and caspase counts, primary screen (AID 1347080;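 active means compounds whose cell count with miR-34 switched on is under 0.7 times the count with it off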); settings: A549 miR-34 inducible, Hoechst nuclei count, 48 h
# [11] = biological target: NAD(+) hydrolase SARM1 (Homo sapiens) (UniProt Q6SZW1); test: blocking NAD cleavage by SARM1 SAM-TIR – cell lysate, NAD-Glo luminescence (AID 1508614;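 active means compound whose remaining NAD level is above about 45 nM, limit read from the data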); settings: SAM-TIR HEK293T lysate NADase, at 1 µM, stronger effect = higher value
# [12] = compounds altering viability of human ES cells (AID 493140; call rule not given here;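 further: cells exposed to compounds for four days before counting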); settings: human embryonic stem cell survival screen; stronger effect = higher value
# [13] = P. berghei load reduction in hepatocytes – cell-based, HepG2, luciferase luminescence, HepG2 viability, primary screen (AID 624349; in the data active means parasite load remaining mostly below about 12%, no sharp cut-off; inactive means mostly above about 10%;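 further: 100% = mean of DMSO negative control wells on the same plate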); settings: P. berghei liver stage in HepG2, luciferase luminescence, concentration not given here; parasite load remaining: stronger effect = lower value; viability: measured here: HepG2 viability without parasites
# [14] = MELAS cybrid and Rieske KO viability enhancers – cell-based, MELAS cybrids, Rieske KO mouse fibroblasts, CellTiter-Glo, primary screen (AID 1508586;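 active means mean z-score across replicates of 1.96 or higher in either the MELAS or the Rieske mutant cell line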;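 further: z relative to plate mean and SD of compound and empty wells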); settings: low glucose
# [15] = measured here: epithelial PC-3E GFP cell survival
# [16] = measured here: mesenchymal TEM4-18 mCherry cell survival
# [17] = stronger effect = lower value, cell number ratio, induced over uninduced
# [18] = measured here: relative caspase fold change +Dox/-Dox
# [19] = measured here: total cells with miR-34 induction, stronger effect = lower value
# [20] = measured here: total cells without miR-34 induction
# NAD(+) hydrolase SARM1 (Homo sapiens), sequence (Q6SZW1 whole entry, looked up): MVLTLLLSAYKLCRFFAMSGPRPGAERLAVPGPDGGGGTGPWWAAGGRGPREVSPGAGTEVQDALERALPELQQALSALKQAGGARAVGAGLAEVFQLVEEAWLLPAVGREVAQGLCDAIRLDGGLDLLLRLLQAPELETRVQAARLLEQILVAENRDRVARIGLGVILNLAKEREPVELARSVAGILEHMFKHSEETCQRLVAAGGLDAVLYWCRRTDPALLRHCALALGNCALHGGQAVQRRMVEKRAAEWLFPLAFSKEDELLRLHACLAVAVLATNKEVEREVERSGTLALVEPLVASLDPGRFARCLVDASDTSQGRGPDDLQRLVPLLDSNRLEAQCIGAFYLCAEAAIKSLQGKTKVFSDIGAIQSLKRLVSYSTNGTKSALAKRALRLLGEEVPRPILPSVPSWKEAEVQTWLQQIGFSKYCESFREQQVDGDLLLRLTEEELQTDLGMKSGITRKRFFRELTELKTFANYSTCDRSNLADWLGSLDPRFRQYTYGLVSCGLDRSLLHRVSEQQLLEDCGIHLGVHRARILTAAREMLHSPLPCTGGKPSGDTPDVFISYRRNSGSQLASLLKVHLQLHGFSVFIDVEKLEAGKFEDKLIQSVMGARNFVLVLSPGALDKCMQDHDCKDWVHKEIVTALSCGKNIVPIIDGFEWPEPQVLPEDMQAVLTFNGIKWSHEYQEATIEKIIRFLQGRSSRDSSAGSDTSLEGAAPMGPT
compound,measurement,setting,value
CNC(=O)c1c(I)c(NC(C)=O)c(I)c(C(=O)O)c1I,nuclear beta-catenin stimulation,[1]; at 10 µM,0.7% (inactive)
same,nuclear beta-catenin stimulation,"[1]; stimulation, at 2 µM",0.8%
same,insulin secretion stimulation,[2],0.9% (inactive)
same,viability decrease,[3],-4.1% (inactive)
same,tube area decrease,[4],4.3% (inactive)
same,GLP1 secretion stimulation,[5],0.4% (inactive)
same,inhibition of viability,[6],13.4% (inactive)
same,viability decrease (inhibition),[7],0.4% (inactive)
same,viability decrease (inhibition),[8],-2.95% (inactive)
same,red/green cell ratio (normalised),[9],0.78 (inactive)
same,normalised cell number,[9]; [15],1.25
same,normalised cell number,[9]; [16],0.97
same,fold change,[10]; [17],0.982 (inactive)
same,fold change,[10]; [18],0.852
same,cell count,[10]; [19],9390
same,cell count,[10]; [20],9560
same,remaining NAD,[11],10 nM (inactive)
Cc1cccc(C)c1NC(=O)CN1CCN(CCCC(c2ccc(F)cc2)c2ccc(F)cc2)CC1,survival,[12],2.42 (inactive)
same,parasite load remaining,[13],135% (inactive) and 49% (inactive)
same,viability,[13],101% and 79.5%
same,nuclear beta-catenin stimulation,[1]; at 10 µM,4.7% (inactive)
same,nuclear beta-catenin stimulation,"[1]; stimulation, at 2 µM",1.2%
same,insulin secretion stimulation,[2],-1.1% (inactive)
same,viability decrease,[3],99.6% (active)
same,tube area decrease,[4],82.9% (active)
same,GLP1 secretion stimulation,[5],-2.6% (inactive)
same,inhibition of viability,[6],99.7% (active)
same,viability decrease (inhibition),[7],97.6% (active)
same,viability decrease (inhibition),[8],102% (active)
same,red/green cell ratio (normalised),[9],1.02 (inactive)
same,normalised cell number,[9]; [15],1.1
same,normalised cell number,[9]; [16],1.13
same,fold change,[10]; [17],0.884 (inactive)
same,fold change,[10]; [18],1.28
same,cell count,[10]; [19],8280
same,cell count,[10]; [20],9370
same,z-score,"[14]; MELAS cybrid survival, CellTiter-Glo 48 h, stronger effect = higher value",0.335 (inactive)
same,z-score,"[14]; Rieske KO mouse fibroblast survival, CellTiter-Glo 72 h",0.284
CC(O)C(=O)O (centres undefined),nuclear beta-catenin stimulation,[1]; at 10 µM,2.5% (inactive)
same,nuclear beta-catenin stimulation,"[1]; stimulation, at 2 µM",3%
same,insulin secretion stimulation,[2],-0.6% (inactive)
same,viability decrease,[3],-5.3% (inactive)
same,tube area decrease,[4],8.4% (inactive)
same,GLP1 secretion stimulation,[5],3.4% (inactive)
same,inhibition of viability,[6],2.73% (inactive)
same,viability decrease (inhibition),[7],-11.7% (inactive)
same,viability decrease (inhibition),[8],-8.5% (inactive)
same,red/green cell ratio (normalised),[9],1.08 (inactive)
same,normalised cell number,[9]; [15],1.05
same,normalised cell number,[9]; [16],1.14
same,fold change,[10]; [17],0.885 (inactive)
same,fold change,[10]; [18],0.852
same,cell count,[10]; [19],8900
same,cell count,[10]; [20],10100
same,remaining NAD,[11],10 nM (inactive)
CN1C(=O)CC(C)(c2ccccc2)C1=O (centres undefined),nuclear beta-catenin stimulation,[1]; at 10 µM,2.5% (inactive)
same,nuclear beta-catenin stimulation,"[1]; stimulation, at 2 µM",2%
same,insulin secretion stimulation,[2],-0.7% (inactive)
same,viability decrease,[3],-2.5% (inactive)
same,tube area decrease,[4],-16.2% (inactive)
same,GLP1 secretion stimulation,[5],2.6% (inactive)
same,inhibition of viability,[6],8.7% (inactive)
same,viability decrease (inhibition),[7],19.6% (inactive)
same,viability decrease (inhibition),[8],-5.25% (inactive)
same,red/green cell ratio (normalised),[9],1.03 (inactive)
same,normalised cell number,[9]; [15],0.99
same,normalised cell number,[9]; [16],1.02
same,fold change,[10]; [17],0.901 (inactive)
same,fold change,[10]; [18],0.963
same,cell count,[10]; [19],8480
same,cell count,[10]; [20],9410
same,remaining NAD,[11],10 nM (inactive)
[O-][n+]1cccc(CO)c1,nuclear beta-catenin stimulation,[1]; at 10 µM,-0.4% (inactive)
same,nuclear beta-catenin stimulation,"[1]; stimulation, at 2 µM",0.6%
same,insulin secretion stimulation,[2],2.1% (inactive)
same,viability decrease,[3],-35% (inactive)
same,tube area decrease,[4],18.7% (inactive)
same,GLP1 secretion stimulation,[5],-4.1% (inactive)
same,inhibition of viability,[6],1.43% (inactive)
same,viability decrease (inhibition),[7],-11.9% (inactive)
same,viability decrease (inhibition),[8],-6% (inactive)
same,red/green cell ratio (normalised),[9],0.9 (inactive)
same,normalised cell number,[9]; [15],1.13
same,normalised cell number,[9]; [16],1.02
same,fold change,[10]; [17],0.861 (inactive)
same,fold change,[10]; [18],0.917
same,cell count,[10]; [19],7710
same,cell count,[10]; [20],8950
same,remaining NAD,[11],10 nM (inactive)
